PubChem BioAssay (NCI)
About 83,000 compounds went through this panel and 20% of them were active in at least one assay; those are over-represented in the sample as a whole.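 48-hour exposure, single concentration, 96-well plates; percent growth endpoint where 0 means no net growth. Active: below 10.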 Active and inactive are the calls of the source.

Assays:
Test in all cases: NCI-60 one-dose screen, 48 h (100 = growth as untreated, 0 = no growth, -100 = all killed)
HCT-15 colon = details: 10 µM unless noted
HT29 colon = details: 10 µM unless noted
SNB-19 CNS = details: 10 µM unless noted
U251 CNS = details: 10 µM unless noted
SK-MEL-5 melanoma = details: 10 µM unless noted
UACC-62 melanoma = details: 10 µM unless noted
LOX IMVI melanoma = details: 10 µM
SK-MEL-28 melanoma = details: 10 µM unless noted
SK-MEL-2 melanoma = details: 10 µM unless noted
EKVX NSCLC = details: 10 µM unless noted
SN12C renal = details: 10 µM unless noted
UO-31 renal = details: 10 µM unless noted
TK-10 renal = details: 10 µM unless noted
ACHN renal = details: 10 µM unless noted
CAKI-1 renal = details: 10 µM unless noted
A498 renal = details: 10 µM unless noted
CCRF-CEM leukemia = details: 10 µM unless noted
MOLT-4 leukemia = details: 10 µM unless noted
PC-3 prostate = details: 10 µM unless noted

Measured: growth

COc1ccc(-c2nc3cc(C)ccc3n2CC(=O)N=Nc2c(O)[nH]c3ccc(Cl)cc23)cc1
inactive: SNB-19 CNS 31.4% | SK-MEL-2 melanoma 47.9% | UO-31 renal 41.7% | TK-10 renal 21.6% | CAKI-1 renal 33% | A498 renal 101% | CCRF-CEM leukemia 54.9% | MOLT-4 leukemia 11%
active: HCT-15 colon -71.2% | HT29 colon -71.1% | U251 CNS -73.9% | SK-MEL-5 melanoma -36.2% | UACC-62 melanoma -52.3% | LOX IMVI melanoma -93.4% | SK-MEL-28 melanoma -67.6% | EKVX NSCLC -49.5% | SN12C renal -62.6% | ACHN renal 5.37%

CC12CC[C@@H]3[C@]4(C)COC(c5cn[nH]c5-c5ccc(Br)cc5)O[C@@H]4CC[C@@]3(C)[C@@H]1CC(C1=CCOC1=O)O2 (stereo partly specified)
inactive: HCT-15 colon 42.2% | HT29 colon 47.6% | U251 CNS 53% | PC-3 prostate 24.2% | SK-MEL-5 melanoma 32.4% | LOX IMVI melanoma 22.1% | SK-MEL-28 melanoma 47.1% | SK-MEL-2 melanoma 52.4% | EKVX NSCLC 43.2% | SN12C renal 57.5% | UO-31 renal 25.1% | TK-10 renal 54.6% | ACHN renal 47% | CAKI-1 renal 43.3% | A498 renal 97.8% | CCRF-CEM leukemia 51.4%
active: MOLT-4 leukemia -0.166%

CCCn1cc(-c2nc(Nc3ccc(C(=O)NCCCCNc4cccc5c4C(=O)N(C4CCC(=O)NC4=O)C5=O)cc3)nc3[nH]ccc23)cn1 (stereo unspecified)
active: PC-3 prostate 3.62% | A498 renal -2.58% | CCRF-CEM leukemia -15.1% | MOLT-4 leukemia -37.9%
inactive: HCT-15 colon 40.1% | HT29 colon 28.1% | U251 CNS 54.1% | SK-MEL-5 melanoma 15.8% | UACC-62 melanoma 74.6% | LOX IMVI melanoma 90.5% | SK-MEL-28 melanoma 59.3% | SK-MEL-2 melanoma 10.4% | EKVX NSCLC 54.4% | SN12C renal 12.3% | UO-31 renal 73.9% | TK-10 renal 59.1% | ACHN renal 75.7% | CAKI-1 renal 27.3%

CC(C)c1sc(NC(=O)c2cc(NC(=O)c3cc(NC(=O)c4cscn4)cn3C)cn2C)nc1C(=O)NCCCN(C)C
active: HT29 colon 2.45% | SNB-19 CNS -9.66% | U251 CNS -38.4% | PC-3 prostate -26.3% | SK-MEL-5 melanoma -3.44% | UACC-62 melanoma -73.5% | SK-MEL-28 melanoma -16.3% | SK-MEL-2 melanoma -79.4% | CCRF-CEM leukemia 1.16% | MOLT-4 leukemia 5.49%
inactive: HCT-15 colon 98.6% | EKVX NSCLC 27% | SN12C renal 19.1% | UO-31 renal 85% | TK-10 renal 85.3% | ACHN renal 98.7% | CAKI-1 renal 91% | A498 renal 113%

COc1ccc2[nH]c(=O)c(CSc3nccc(-c4ccc(OC)c(OC)c4)n3)cc2c1
inactive: HCT-15 colon 16.4% | HT29 colon 16.2% | SNB-19 CNS 21.4% | U251 CNS 26% | UACC-62 melanoma 27.9% | SK-MEL-28 melanoma 42.7% | SK-MEL-2 melanoma 44.2% | EKVX NSCLC 15.7% | SN12C renal 33.6% | UO-31 renal 16.1% | TK-10 renal 26.4% | ACHN renal 24.4% | A498 renal 47.8%
active: PC-3 prostate 5.92% | SK-MEL-5 melanoma -1.05% | CAKI-1 renal -10.2%

COc1ccc2c(c1)c(-c1cc3nc(-c4cn(C)c5ncccc45)cc(N)n3n1)cn2C
active: HCT-15 colon -57.7% | HT29 colon -95.5% | U251 CNS -67% | PC-3 prostate -1.31% | SK-MEL-5 melanoma -100% | UACC-62 melanoma -89.8% | SK-MEL-28 melanoma -97.2% | SK-MEL-2 melanoma -71.9% | EKVX NSCLC -22.8% | SN12C renal -60.2% | UO-31 renal -62.1% | TK-10 renal -27.8% | ACHN renal -100% | CAKI-1 renal -35.9% | CCRF-CEM leukemia -22% | MOLT-4 leukemia -42.5%
inactive: SNB-19 CNS 22.3% | A498 renal 16.6%

COc1ccc(/C=C/c2nc3ccccc3c(=O)n2CC(=O)Nc2ccc(OC)cc2)cc1
inactive: HCT-15 colon 88.4% | HT29 colon 72.9% | SNB-19 CNS 51.9% | U251 CNS 25.6% | PC-3 prostate 46.1% | SK-MEL-5 melanoma 92.3% | SK-MEL-28 melanoma 103% | SK-MEL-2 melanoma 96% | EKVX NSCLC 114% | SN12C renal 57.3% | UO-31 renal 46.9% | TK-10 renal 48.2% | ACHN renal 14% | CAKI-1 renal 47.3% | A498 renal 130% | CCRF-CEM leukemia 63.6% | MOLT-4 leukemia 78.2%

CC12CC[C@@H]3[C@]4(C)COC(c5cn[nH]c5-c5ccc(Cl)cc5)O[C@@H]4CC[C@@]3(C)[C@@H]1CC(C1=CCOC1=O)O2 (stereo partly specified)
inactive: HCT-15 colon 36.2% | HT29 colon 22% | SNB-19 CNS 54.5% | U251 CNS 50% | PC-3 prostate 19.4% | SK-MEL-5 melanoma 16.5% | LOX IMVI melanoma 46.2% | SK-MEL-28 melanoma 39.2% | SK-MEL-2 melanoma 29.7% | EKVX NSCLC 36.1% | SN12C renal 48.5% | UO-31 renal 21% | TK-10 renal 35.3% | ACHN renal 33.8% | CAKI-1 renal 49.8% | A498 renal 85.6% | CCRF-CEM leukemia 32.8%
active: MOLT-4 leukemia -16.8%

COc1c(F)ccc(C(=O)Nc2ccc3nc(NC(=O)C4CCCN(S(=O)(=O)c5ccc(C#N)cc5)C4)sc3c2)c1F (stereo unspecified)
inactive: HCT-15 colon 90.1% | HT29 colon 85.8% | SNB-19 CNS 100% | U251 CNS 89.3% | PC-3 prostate 81.9% | SK-MEL-5 melanoma 82.5% | LOX IMVI melanoma 95.4% | SK-MEL-28 melanoma 105% | SK-MEL-2 melanoma 97.1% | EKVX NSCLC 96.2% | SN12C renal 94.6% | UO-31 renal 68.8% | TK-10 renal 112% | ACHN renal 97.4% | CAKI-1 renal 90.6% | A498 renal 101% | CCRF-CEM leukemia 92.2% | MOLT-4 leukemia 62.4%

C=C1CCC2C3(C)COC(c4ccco4)OC3CCC2(C)C1CC(Sc1ccccc1)C1=CCOC1=O (stereo unspecified)
inactive: SNB-19 CNS 86.2% | U251 CNS 31.9% | SK-MEL-5 melanoma 63.4% | UACC-62 melanoma 30.2% | SK-MEL-28 melanoma 56.1% | SK-MEL-2 melanoma 80% | EKVX NSCLC 105% | SN12C renal 21.4% | UO-31 renal 51.8% | TK-10 renal 123% | ACHN renal 70.3% | CAKI-1 renal 88.2% | A498 renal 137%
active: HCT-15 colon 3.97% | HT29 colon 8.59% | LOX IMVI melanoma -96.1% | CCRF-CEM leukemia 0.425%

CN(C)CCCNC(=O)c1cc(NC(=O)c2cc(NC(=O)c3ccc(/C=C/c4ccccc4)cc3)cn2C)cn1C
active: HT29 colon 2.73% | U251 CNS -14.9% | MOLT-4 leukemia -5.97%
inactive: HCT-15 colon 44.3% | SNB-19 CNS 78% | PC-3 prostate 46.6% | SK-MEL-5 melanoma 40.3% | UACC-62 melanoma 10.1% | SK-MEL-28 melanoma 60.2% | SK-MEL-2 melanoma 60.6% | EKVX NSCLC 66.9% | SN12C renal 49.3% | UO-31 renal 66.6% | TK-10 renal 83.7% | ACHN renal 40.3% | CAKI-1 renal 34.7% | A498 renal 103% | CCRF-CEM leukemia 22.9%

Cn1cc(-c2cc3nc(-c4cn(C)c5ncc(Br)cc45)cc(N)n3n2)c2ccccc21
active: HCT-15 colon -23.3% | HT29 colon -86.1% | SNB-19 CNS -27% | U251 CNS -68.8% | SK-MEL-5 melanoma -94% | UACC-62 melanoma -83.2% | LOX IMVI melanoma -100% | SK-MEL-28 melanoma -91.6% | SK-MEL-2 melanoma -73.6% | EKVX NSCLC -44.2% | SN12C renal -82.2% | UO-31 renal -36.3% | TK-10 renal -32.8% | ACHN renal -45.9% | CAKI-1 renal 1.08% | A498 renal -24.3% | CCRF-CEM leukemia -23.9% | MOLT-4 leukemia -42%
